# Laboratory results as given in PubChem BioAssay.
# Results filed as inconclusive are left out. The source made the active and inactive calls. Unless noted, the limit is not given here; nearly all actives have AC50 up to about 30 µM.
# Tests used:
# [1] = growth inhibition of DIPG glioma cells, dose response, cell-based, SU-DIPG-XIII, MIPE4.0, CellTiter-Glo, qHTS (AID 1347061; cut-off not given, nearly all actives have AC50 up to about 37 µM;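 also: cells exposed to compound for 48 hours before readout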); settings: SU-DIPG-XIII viability, CellTiter-Glo ATP luminescence
# [2] = growth inhibition of DIPG glioma cells, dose response, cell-based, JHH-DIPG-1, MIPE4.0, CellTiter-Glo, qHTS (AID 1347062; cut-off not given, nearly all actives have AC50 up to about 27 µM); settings: JHH-DIPG-1 viability, CellTiter-Glo ATP luminescence
# [3] = growth inhibition of DIPG glioma cells, dose response, cell-based, SU-DIPG-IV, MIPE4.0, CellTiter-Glo, qHTS (AID 1347063); settings: SU-DIPG-IV viability, CellTiter-Glo ATP luminescence;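 also: compound exposure lasted 48 hours before the viability readout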
# [4] = SU-DIPG-VI glioma cell viability, MIPE4.0 library, CellTiter-Glo luminescence, qHTS (AID 1347066); settings: CellTiter-Glo ATP luminescence;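 also: cells exposed to compound for 48 hours before readout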
# [5] = JHH-DIPG-1 glioma cell viability, MIPE5.0 library, CellTiter-Glo luminescence, qHTS (AID 1347067; cut-off not given, nearly all actives have AC50 up to about 26 µM;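 also: cells exposed to compound for 48 hours before readout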); settings: JHH-DIPG-1 glioma viability, CellTiter-Glo ATP luminescence
# [6] = SU-DIPG-XXV glioma cell viability, MIPE5.0 library, qHTS (AID 1347068; cut-off not given, nearly all actives have IC50 up to about 30 µM)
# [7] = LFS_MB_P medulloblastoma growth inhibition, cell-based, chromothripsis tumors, cisplatin or BGB combos (AID 1671449; in the data active = inhibition above about 80%;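 also: cells exposed for 96 hours; 0% = vehicle DMSO and 100% = killing by high DMSO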); settings: LFS_MB_P medulloblastoma cells
# [8] = HDN33 neuroblastoma growth inhibition, cell-based, chromothripsis tumors, cisplatin or BGB combos (AID 1671450; in the data active = inhibition above about 80%;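 also: cells exposed to compound for four days; 0% = vehicle DMSO and 100% = cell killing by high DMSO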); settings: HDN33 neuroblastoma cells, stronger effect = higher value
# [9] = ICB984 medulloblastoma cell growth inhibition, synergistic combos for chromothripsis tumors, cisplatin or BGB combos (AID 1671451; call rule not given here;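 also: cells exposed for 96 hours before readout; 0% = vehicle DMSO and 100% = killing by high DMSO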); settings: ICB984 medulloblastoma cells, drug combinations, stronger effect = higher value
# [10] = LFS_MB_1R medulloblastoma cell growth inhibition, synergistic combos for chromothripsis tumors, cisplatin or BGB combos (AID 1671452; in the data active = inhibition above about 80%;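 also: cells exposed for 96 hours before readout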); settings: LFS_MB_1R medulloblastoma cells, stronger effect = higher value
# [11] = HTB85 osteosarcoma cell growth inhibition, synergistic combos for chromothripsis tumors, BGB or cisplatin IC20 combos (AID 1671453; in the data active = inhibition above about 80%;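 also: cells exposed for 96 hours before readout; 0% = vehicle DMSO and 100% = high DMSO killing control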); settings: HTB85 osteosarcoma cells, drug combinations, stronger effect = higher value
# [12] = MDA-MB-436 breast carcinoma cell growth inhibition, synergistic combos for chromothripsis tumors, BGB or cisplatin combos (AID 1671458; call rule not given here;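 also: cells exposed for 96 hours; 0% = vehicle DMSO and 100% = killing by high DMSO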); settings: MDA-MB-436 breast carcinoma growth inhibition, drug combinations, stronger effect = higher value
# [13] = growth inhibition of BT084 medulloblastoma cells, cell-based, ICGC_MB145, cisplatin and BGB IC40 combos (AID 1671461; in the data active = inhibition above about 80%;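 also: cells exposed to drugs for 96 hours; 0% = vehicle DMSO and 100% = high DMSO full killing control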); settings: drug combinations, stronger effect = higher value
# [14] = growth inhibition of RCMB18 medulloblastoma cells, cell-based, cisplatin and BGB IC40 combos (AID 1671462; in the data active = inhibition above about 80%;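 also: cells exposed to compound for four days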); settings: stronger effect = higher value
# [15] = growth inhibition of CRL1545 osteosarcoma cells, cell-based, cisplatin and BGB IC20 combos (AID 1671464; in the data active = inhibition above about 80%;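 also: cells exposed to compound for 96 hours before readout; 0% = vehicle DMSO and 100% = high DMSO killing control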); settings: stronger effect = higher value
# [16] = sensitizers of A549 cells to miR-34 induction, primary screen, imaging, A549 dox-inducible miR-34, nuclei and caspase counts (AID 1347080;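 active = compounds whose cell count with miR-34 switched on is under 0.7 times the count with it off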); settings: A549 miR-34 inducible, Hoechst nuclei count, 48 h
# [17] = modifiers of HSF1 nuclear foci, imaging, Selleck Cancer Library (AID 1347162; in the data active = plate-normalised HSF1 focus index below about 0.46); settings: human cells, at 10 µM; SSMD: measured here: HSF1 foci SSMD mean; cell count: measured here: cell number; plate-normalised HSF1 focus index: stronger effect = lower value
# [18] = survival rescue of mitochondrial mutant cells in low glucose, primary screen, MELAS cybrids, Rieske KO mouse fibroblasts, CellTiter-Glo (AID 1508586;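 active = mean z-score across replicates of 1.96 or higher in either the MELAS or the Rieske mutant cell line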;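 also: z relative to plate mean and SD of compound and empty wells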)
# [19] = measured here: combination with BGB IC40, at 0.05 µM
# [20] = measured here: with BGB IC20 combination, at 0.5 µM
# [21] = measured here: with cisplatin IC20 combination, at 0.5 µM
# [22] = measured here: combination with cisplatin, at 0.5 µM
# [23] = stronger effect = lower value, cell number ratio, induced over uninduced
# [24] = measured here: relative caspase fold change +Dox/-Dox
# [25] = measured here: total cells with miR-34 induction, stronger effect = lower value
# [26] = measured here: total cells without miR-34 induction
# [27] = MELAS cybrid survival, CellTiter-Glo 48 h, stronger effect = higher value
# [28] = Rieske KO mouse fibroblast survival, CellTiter-Glo 72 h
structure (smiles),measurement,setting,value
CC(C)OC(=O)[C@H](C)N[P@](=O)(OC[C@H]1O[C@@H](n2ccc(=O)[nH]c2=O)[C@](C)(F)[C@@H]1O)Oc1ccccc1,outcome,[1],inactive
same,outcome,[2],inactive
same,outcome,[3],inactive
same,outcome,[4],inactive
same,AC50,[5],2.63 µM (active)
same,outcome,[6],inactive
same,inhibition,"[7]; at 0.5 µM, stronger effect = higher value",-27.6% (inactive)
same,inhibition,"[7]; measured here: combination with BGB IC20, at 0.005 µM",-8.86%
same,inhibition,"[7]; measured here: combination with BGB IC40, at 0.005 µM",-29.9%
same,inhibition,[7]; [19],-32.6%
same,inhibition,"[7]; measured here: combination with cisplatin, at 0.5 µM, stronger effect = higher value",-25.8%
same,inhibition,"[7]; measured here: combination with cisplatin, at 5 µM, stronger effect = higher value",-29.3%
same,inhibition,"[8]; BGB combo, at 5 µM",-36.1%
same,inhibition,[8]; at 0.5 µM,-7.68% (inactive)
same,inhibition,"[8]; cisplatin combo, at 5 µM",-4.94%
same,inhibition,[8]; [20],-9.88%
same,inhibition,[8]; [21],5.66%
same,inhibition,"[8]; single agent, at 5 µM",-12.1%
same,inhibition,"[9]; BGB IC20 combo, at 0.005 µM",-18%
same,inhibition,"[9]; BGB IC40 combo, at 0.005 µM",-9.03%
same,inhibition,"[9]; BGB IC40 combo, at 0.05 µM",-19.6%
same,inhibition,[9]; at 0.5 µM,-6.96% (inactive)
same,inhibition,"[9]; cisplatin combo, at 0.05 µM",-25.8%
same,inhibition,"[9]; cisplatin combo, at 0.5 µM",-2.19%
same,inhibition,"[9]; cisplatin combo, at 5 µM",-12.1%
same,inhibition,"[9]; measured here: 5 uM single agent, at 5 µM",-20.9%
same,inhibition,[10]; at 0.5 µM,-18.8% (inactive)
same,inhibition,[10]; [19],-16%
same,inhibition,[10]; [22],-13.4%
same,inhibition,"[10]; measured here: combination with cisplatin, at 5 µM",-6.21%
same,inhibition,[11]; at 0.5 µM,14.1% (inactive)
same,inhibition,"[11]; measured here: with BGB IC20, at 0.5 µM",45.6%
same,inhibition,"[11]; measured here: with BGB IC20, at 5 µM",9.23%
same,inhibition,"[11]; measured here: with cisplatin IC20, at 0.5 µM",-3.56%
same,inhibition,"[11]; measured here: with cisplatin IC20, at 5 µM",2.16%
same,inhibition,"[11]; single agent, at 5 µM",7.57%
same,inhibition,[12]; at 0.5 µM,-14.4% (inactive)
same,inhibition,"[12]; measured here: BGB combination, at 0.5 µM",-6.51%
same,inhibition,"[12]; measured here: BGB combination, at 5 µM",-8.4%
same,inhibition,"[12]; measured here: cisplatin combination, at 0.5 µM",-26.3%
same,inhibition,"[12]; measured here: cisplatin combination, at 5 µM",-27.6%
same,inhibition,[13]; at 0.5 µM,-5.65% (inactive)
same,inhibition,"[13]; cisplatin combination, at 0.5 µM",-1.58%
same,inhibition,"[13]; cisplatin combination, at 5 µM",-68.9%
same,inhibition,"[13]; measured here: BGB IC40 combination 0.05 uM, at 0.05 µM",-37.9%
same,inhibition,"[13]; single agent, at 5 µM",12.2%
same,inhibition,[14]; at 0.5 µM,-12.6% (inactive)
same,inhibition,"[14]; cisplatin combo, at 5 µM",-10.4%
same,inhibition,"[14]; measured here: BGB IC40 combination, at 0.05 µM",-14.6%
same,inhibition,[14]; [22],5.31%
same,inhibition,"[14]; single agent, at 5 µM",-3.36%
same,inhibition,[15]; at 0.5 µM,22.4% (inactive)
same,inhibition,[15]; [20],2.82%
same,inhibition,[15]; [21],31.1%
same,inhibition,"[15]; single agent, at 0.05 µM",-4.05%
same,inhibition,"[15]; single agent, at 5 µM",-21.1%
Nc1nc2[nH]cc(CCc3ccc(C(=O)N[C@@H](CCC(=O)O)C(=O)O)cc3)c2c(=O)[nH]1,outcome,[1],inactive
same,outcome,[2],inactive
same,outcome,[3],inactive
same,outcome,[4],inactive
same,outcome,[5],inactive
same,outcome,[6],inactive
same,fold change,[16]; [23],1.36 (inactive)
same,fold change,[16]; [24],0.473
same,cell count,[16]; [25],3100
same,cell count,[16]; [26],2280
same,SSMD,[17],-2.05
same,cell count,[17],7280
same,plate-normalised HSF1 focus index,[17],0.87 (inactive)
same,z-score,[18]; [27],-0.725 (inactive)
same,z-score,[18]; [28],-0.391
C/C=C1\C2C=C(C)CC1(N)c1ccc(=O)[nH]c1C2 (stereo not given),outcome,[1],inactive
same,outcome,[2],inactive
same,outcome,[3],inactive
same,outcome,[4],inactive
same,fold change,[16]; [23],1.01 (inactive)
same,fold change,[16]; [24],0.681
same,cell count,[16]; [25],4140
same,cell count,[16]; [26],4110
C[N+]1(C)[C@@H]2CC(OC(=O)C(O)(c3cccs3)c3cccs3)C[C@H]1[C@@H]1O[C@@H]12 (stereo not given in full),outcome,[1],inactive
same,outcome,[2],inactive
same,outcome,[3],inactive
same,outcome,[4],inactive
same,fold change,[16]; [23],0.899 (inactive)
same,fold change,[16]; [24],1.32
same,cell count,[16]; [25],10300
same,cell count,[16]; [26],11500
same,z-score,[18]; [27],-0.0486 (inactive)
same,z-score,[18]; [28],-0.119
C[C@]12C=CC(=O)N[C@@H]1CC[C@@H]1[C@@H]2CC[C@]2(C)[C@@H](C(=O)Nc3cc(C(F)(F)F)ccc3C(F)(F)F)CC[C@@H]12,outcome,[1],inactive
same,outcome,[2],inactive
same,outcome,[3],inactive
O=C(O)C1=NC(C(=O)O)CC(/C=C/N2c3cc(O)c(OC4OC(CO)C(O)C(O)C4O)cc3CC2C(=O)O)=C1 (stereo not given),outcome,[1],inactive
same,outcome,[2],inactive
same,outcome,[3],inactive
same,outcome,[4],inactive
CCn1c(C(=O)N(C2CC2)C2CC2)cc2c3c(ncn3C)c(Nc3cc(C)n(C)n3)nc21,outcome,[1],inactive
same,outcome,[2],inactive
same,outcome,[3],inactive
same,outcome,[4],inactive
same,outcome,[6],inactive
COC(=O)N[C@H](C(=O)N1CCC[C@H]1c1ncc(-c2ccc(-c3ccc(-c4cnc([C@@H]5CCCN5C(=O)[C@@H](NC(=O)OC)C(C)C)[nH]4)cc3)cc2)[nH]1)C(C)C,outcome,[1],inactive
same,outcome,[2],inactive
same,AC50,[3],26.4 µM (active)
same,AC50,[5],23.5 µM (active)
Cc1ccn(-c2ccc(-c3ncco3)cc2)c(=O)c1-c1ccc2nc(N)ncc2c1,outcome,[1],inactive
same,outcome,[2],inactive
same,outcome,[3],inactive
same,outcome,[4],inactive
same,outcome,[5],inactive
